# Test results from paper PMC7862700, “An all-to-all approach to the identification of sequence-specific readers for epigenetic DNA modifications on cytosine”.
# Key:
# Test in all cases: DAPPL (digital affinity profiling via proximity ligation, sequencing); 10 mM Tris-HCl pH 7.5, 50 mM NaCl, 1 mM DTT, 4% glycerol, room temperature, 30 min; GST-TFs on glutathione beads, 16-mer random dsDNA library, 0.1% formaldehyde crosslink after washing; high values mean tight binding
# FLI1 = biological target: T1, FLI1 (Homo sapiens, UniProt Q01543 1-452); conditions: protein: recombinant; tags: N-terminal GST; dsDNA, one strand shown
# T1 sequence: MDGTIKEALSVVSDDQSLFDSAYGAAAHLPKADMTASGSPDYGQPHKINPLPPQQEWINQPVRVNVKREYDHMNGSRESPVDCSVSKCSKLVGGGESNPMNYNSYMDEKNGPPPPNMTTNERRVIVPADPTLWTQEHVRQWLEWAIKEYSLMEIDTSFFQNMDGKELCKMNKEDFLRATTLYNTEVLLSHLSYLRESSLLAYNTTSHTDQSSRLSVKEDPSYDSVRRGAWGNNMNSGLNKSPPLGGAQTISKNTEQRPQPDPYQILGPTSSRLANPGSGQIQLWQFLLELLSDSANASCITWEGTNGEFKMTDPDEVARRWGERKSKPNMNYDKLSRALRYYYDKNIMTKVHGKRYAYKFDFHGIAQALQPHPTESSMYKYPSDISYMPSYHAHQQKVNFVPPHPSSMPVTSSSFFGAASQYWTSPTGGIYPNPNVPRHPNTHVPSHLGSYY
# In short: (§1)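 GST fusions of human transcription factors were expressed in yeast and captured with glutathione beads. Once given DNA barcodes and pooled alongside a tag-only sample, they were incubated for 30 min at room temperature with 200 nmole of a random double-stranded 16-mer DNA library in Tris/NaCl/DTT/glycerol buffer, then washed, crosslinked (0.1% formaldehyde), proximity-ligated, PCR-amplified and sequenced on an Illumina NextSeq500. The binding signal of each hexamer is its read frequency for a factor divided by its frequency for the tag-only sample.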
# ELK1 = biological target: T2, ELK1 (Homo sapiens, UniProt P19419 1-428); conditions: protein: recombinant; tags: N-terminal GST; dsDNA, one strand shown
# T2 sequence: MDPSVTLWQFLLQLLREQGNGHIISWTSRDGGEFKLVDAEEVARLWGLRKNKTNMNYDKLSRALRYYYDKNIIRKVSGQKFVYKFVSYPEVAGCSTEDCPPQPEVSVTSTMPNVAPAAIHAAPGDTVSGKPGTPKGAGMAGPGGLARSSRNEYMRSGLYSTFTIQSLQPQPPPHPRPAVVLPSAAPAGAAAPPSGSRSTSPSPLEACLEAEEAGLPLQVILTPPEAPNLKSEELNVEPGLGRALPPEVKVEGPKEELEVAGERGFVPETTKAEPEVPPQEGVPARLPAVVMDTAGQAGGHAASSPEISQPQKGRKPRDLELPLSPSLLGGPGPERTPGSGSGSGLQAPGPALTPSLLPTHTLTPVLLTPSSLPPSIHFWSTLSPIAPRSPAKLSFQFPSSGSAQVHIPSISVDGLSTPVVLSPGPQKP
# In short: as §1
# GABPA = biological target: T3, GABPA (Homo sapiens, UniProt Q06546 1-454); conditions: protein: recombinant; tags: N-terminal GST; dsDNA, one strand shown
# T3 sequence: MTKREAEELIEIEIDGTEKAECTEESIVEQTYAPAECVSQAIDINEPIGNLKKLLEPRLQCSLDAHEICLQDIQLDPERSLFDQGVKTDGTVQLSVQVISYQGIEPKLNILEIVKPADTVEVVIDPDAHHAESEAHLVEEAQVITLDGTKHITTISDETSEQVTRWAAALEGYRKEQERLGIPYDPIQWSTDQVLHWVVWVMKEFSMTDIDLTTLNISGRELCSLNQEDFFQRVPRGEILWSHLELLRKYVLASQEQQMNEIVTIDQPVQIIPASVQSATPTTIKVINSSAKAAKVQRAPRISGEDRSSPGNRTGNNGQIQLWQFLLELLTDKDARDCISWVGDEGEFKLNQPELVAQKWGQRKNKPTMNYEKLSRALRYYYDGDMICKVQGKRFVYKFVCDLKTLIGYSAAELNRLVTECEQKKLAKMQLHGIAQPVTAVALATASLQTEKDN
# In short: as §1
# ERG = biological target: T4, ERG (Homo sapiens, UniProt P11308 1-479); conditions: protein: recombinant; tags: N-terminal GST; dsDNA, one strand shown
# T4 sequence: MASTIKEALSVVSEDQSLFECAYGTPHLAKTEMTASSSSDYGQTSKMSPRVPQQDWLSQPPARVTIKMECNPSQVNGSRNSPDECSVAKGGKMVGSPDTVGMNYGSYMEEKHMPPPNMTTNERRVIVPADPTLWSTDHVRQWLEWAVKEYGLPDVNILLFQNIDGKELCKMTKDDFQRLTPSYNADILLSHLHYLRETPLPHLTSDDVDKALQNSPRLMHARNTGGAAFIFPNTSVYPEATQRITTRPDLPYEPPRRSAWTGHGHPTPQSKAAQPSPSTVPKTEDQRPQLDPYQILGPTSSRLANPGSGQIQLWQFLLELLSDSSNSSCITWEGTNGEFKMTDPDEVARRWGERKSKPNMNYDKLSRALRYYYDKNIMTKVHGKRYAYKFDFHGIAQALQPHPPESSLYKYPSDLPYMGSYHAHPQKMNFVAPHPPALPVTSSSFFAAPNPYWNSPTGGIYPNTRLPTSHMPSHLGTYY
# In short: as §1
# ELF1 = ELF1 (Homo sapiens, UniProt P32519 1-619); conditions: protein: recombinant; tags: N-terminal GST; dsDNA, one strand shown
# In short: as §1
# EHF = biological target: T5, EHF (Homo sapiens, UniProt Q9NZC4 1-300); conditions: protein: recombinant; tags: N-terminal GST; dsDNA, one strand shown
# T5 sequence: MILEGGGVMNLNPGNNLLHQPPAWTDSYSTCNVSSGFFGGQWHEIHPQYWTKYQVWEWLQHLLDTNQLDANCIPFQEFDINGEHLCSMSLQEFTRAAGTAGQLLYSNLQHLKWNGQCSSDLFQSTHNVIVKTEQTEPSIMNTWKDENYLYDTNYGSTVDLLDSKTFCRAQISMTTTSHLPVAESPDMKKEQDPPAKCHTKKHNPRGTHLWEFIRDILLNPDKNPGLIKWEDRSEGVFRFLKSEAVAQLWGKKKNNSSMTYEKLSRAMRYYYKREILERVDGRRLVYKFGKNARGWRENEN
# In short: as §1
# SPI1 = SPI1 (Homo sapiens, UniProt P17947 1-270); conditions: protein: recombinant; tags: N-terminal GST; dsDNA, one strand shown
# In short: as §1
# SPIB = SPIB (Homo sapiens, UniProt Q01892 1-262); conditions: protein: recombinant; tags: N-terminal GST; dsDNA, one strand shown
# In short: as §1
# ELK3 = biological target: T6, ELK3 (Homo sapiens, UniProt P41970 1-407); conditions: protein: recombinant; tags: N-terminal GST; dsDNA, one strand shown
# T6 sequence: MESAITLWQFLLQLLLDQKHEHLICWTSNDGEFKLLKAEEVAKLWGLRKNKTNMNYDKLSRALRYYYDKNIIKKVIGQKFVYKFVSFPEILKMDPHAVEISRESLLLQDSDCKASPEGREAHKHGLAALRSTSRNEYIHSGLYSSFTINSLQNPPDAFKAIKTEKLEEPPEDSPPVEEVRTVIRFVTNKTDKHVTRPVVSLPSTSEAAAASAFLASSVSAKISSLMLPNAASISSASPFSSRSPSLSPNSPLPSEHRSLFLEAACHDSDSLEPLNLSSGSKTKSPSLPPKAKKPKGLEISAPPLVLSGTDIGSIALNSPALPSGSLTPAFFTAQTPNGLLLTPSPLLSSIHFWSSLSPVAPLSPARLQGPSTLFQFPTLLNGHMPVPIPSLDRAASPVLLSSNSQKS
# In short: as §1
# FEV = biological target: T7, FEV (Homo sapiens, UniProt Q99581 1-238); conditions: protein: recombinant; tags: N-terminal GST; dsDNA, one strand shown
# T7 sequence: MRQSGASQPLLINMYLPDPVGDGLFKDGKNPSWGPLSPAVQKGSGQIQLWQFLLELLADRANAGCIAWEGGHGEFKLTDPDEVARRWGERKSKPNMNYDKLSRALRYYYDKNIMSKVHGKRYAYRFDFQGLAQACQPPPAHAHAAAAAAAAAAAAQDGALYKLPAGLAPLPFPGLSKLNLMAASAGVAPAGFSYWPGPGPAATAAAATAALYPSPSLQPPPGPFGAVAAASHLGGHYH
# In short: as §1
# ETV5 = ETV5 (Homo sapiens, UniProt P41161 1-510); conditions: protein: recombinant; tags: N-terminal GST; dsDNA, one strand shown
# In short: as §1
# HSF1 = HSF1 (Homo sapiens, UniProt Q00613 1-529); conditions: protein: recombinant; tags: N-terminal GST; chain copies: 3; dsDNA, one strand shown
# In short: as §1
# SPIC = biological target: T8, SPIC (Homo sapiens, UniProt Q8N5J4 1-248); conditions: protein: recombinant; tags: N-terminal GST; dsDNA, one strand shown
# T8 sequence: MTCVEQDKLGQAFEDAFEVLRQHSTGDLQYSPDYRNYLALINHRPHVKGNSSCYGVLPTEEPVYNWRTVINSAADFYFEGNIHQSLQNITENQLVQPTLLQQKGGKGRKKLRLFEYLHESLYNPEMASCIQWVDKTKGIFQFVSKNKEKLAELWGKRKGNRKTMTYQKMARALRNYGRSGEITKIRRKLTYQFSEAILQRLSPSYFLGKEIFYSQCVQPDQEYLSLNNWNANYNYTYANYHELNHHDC
# In short: as §1
# ELF4 = ELF4 (Homo sapiens, UniProt Q99607 1-663); conditions: protein: recombinant; tags: N-terminal GST; dsDNA, one strand shown
# In short: as §1
# ELK4 = biological target: T9, ELK4 (Homo sapiens, UniProt P28324-2 1-405); conditions: protein: recombinant; tags: N-terminal GST; dsDNA, one strand shown
# T9 sequence: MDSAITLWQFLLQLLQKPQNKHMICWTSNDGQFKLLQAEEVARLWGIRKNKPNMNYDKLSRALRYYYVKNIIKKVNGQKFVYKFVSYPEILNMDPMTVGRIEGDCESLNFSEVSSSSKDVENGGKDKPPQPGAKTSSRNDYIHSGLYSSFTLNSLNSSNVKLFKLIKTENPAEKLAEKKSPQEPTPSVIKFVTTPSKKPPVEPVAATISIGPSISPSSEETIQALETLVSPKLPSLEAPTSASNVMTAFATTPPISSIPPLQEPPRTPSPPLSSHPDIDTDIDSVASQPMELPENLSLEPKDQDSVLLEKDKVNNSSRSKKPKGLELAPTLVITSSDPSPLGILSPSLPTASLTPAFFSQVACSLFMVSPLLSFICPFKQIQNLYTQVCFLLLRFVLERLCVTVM
# In short: as §1
# ETV2 = biological target: T10, ETV2 (Homo sapiens, UniProt O00321 1-342); conditions: protein: recombinant; tags: N-terminal GST; dsDNA, one strand shown
# T10 sequence: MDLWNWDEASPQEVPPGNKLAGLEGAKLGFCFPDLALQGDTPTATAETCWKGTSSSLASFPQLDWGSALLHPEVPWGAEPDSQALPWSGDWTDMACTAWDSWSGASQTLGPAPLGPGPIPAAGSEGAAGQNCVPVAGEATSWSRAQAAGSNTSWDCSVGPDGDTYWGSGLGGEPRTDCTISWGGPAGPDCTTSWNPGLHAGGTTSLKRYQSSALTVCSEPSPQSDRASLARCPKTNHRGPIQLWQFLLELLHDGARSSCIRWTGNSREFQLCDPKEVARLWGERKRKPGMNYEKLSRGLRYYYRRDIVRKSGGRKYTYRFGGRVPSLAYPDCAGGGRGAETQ
# In short: as §1
# ELF3 = biological target: T11, ELF3 (Homo sapiens, UniProt P78545 1-371); conditions: protein: recombinant; tags: N-terminal GST; dsDNA, one strand shown
# T11 sequence: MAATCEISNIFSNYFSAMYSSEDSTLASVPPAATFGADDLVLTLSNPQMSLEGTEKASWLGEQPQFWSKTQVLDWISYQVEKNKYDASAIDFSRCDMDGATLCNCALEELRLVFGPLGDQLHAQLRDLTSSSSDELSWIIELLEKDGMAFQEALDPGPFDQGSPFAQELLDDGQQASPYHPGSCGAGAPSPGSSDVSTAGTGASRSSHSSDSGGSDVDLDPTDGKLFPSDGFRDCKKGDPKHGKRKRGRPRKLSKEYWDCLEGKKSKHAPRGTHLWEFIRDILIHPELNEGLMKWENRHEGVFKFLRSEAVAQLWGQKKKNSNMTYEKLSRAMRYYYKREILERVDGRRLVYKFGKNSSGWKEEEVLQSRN
# In short: as §1
# CRX = CRX (Homo sapiens, UniProt O43186 1-299); conditions: protein: recombinant; tags: N-terminal GST; dsDNA, one strand shown
# In short: as §1
# ETV1 = ETV1 (Homo sapiens, UniProt P50549 1-477); conditions: protein: recombinant; tags: N-terminal GST; dsDNA, one strand shown
# In short: as §1
# HSF1, sequence (Q00613 whole entry): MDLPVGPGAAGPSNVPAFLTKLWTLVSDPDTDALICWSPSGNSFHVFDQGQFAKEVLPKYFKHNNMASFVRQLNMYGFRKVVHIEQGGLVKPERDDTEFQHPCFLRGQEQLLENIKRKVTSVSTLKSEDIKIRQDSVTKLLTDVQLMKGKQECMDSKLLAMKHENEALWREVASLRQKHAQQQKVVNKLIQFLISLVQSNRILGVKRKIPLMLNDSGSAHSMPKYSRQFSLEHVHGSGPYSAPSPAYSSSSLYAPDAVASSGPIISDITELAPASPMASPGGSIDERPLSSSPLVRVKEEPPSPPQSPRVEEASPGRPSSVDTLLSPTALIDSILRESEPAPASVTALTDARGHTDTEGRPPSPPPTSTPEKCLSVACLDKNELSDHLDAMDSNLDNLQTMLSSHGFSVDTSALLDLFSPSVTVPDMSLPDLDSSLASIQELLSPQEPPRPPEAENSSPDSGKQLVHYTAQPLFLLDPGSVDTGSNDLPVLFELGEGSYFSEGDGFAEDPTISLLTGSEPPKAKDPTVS
# ELF1, sequence (P32519 whole entry): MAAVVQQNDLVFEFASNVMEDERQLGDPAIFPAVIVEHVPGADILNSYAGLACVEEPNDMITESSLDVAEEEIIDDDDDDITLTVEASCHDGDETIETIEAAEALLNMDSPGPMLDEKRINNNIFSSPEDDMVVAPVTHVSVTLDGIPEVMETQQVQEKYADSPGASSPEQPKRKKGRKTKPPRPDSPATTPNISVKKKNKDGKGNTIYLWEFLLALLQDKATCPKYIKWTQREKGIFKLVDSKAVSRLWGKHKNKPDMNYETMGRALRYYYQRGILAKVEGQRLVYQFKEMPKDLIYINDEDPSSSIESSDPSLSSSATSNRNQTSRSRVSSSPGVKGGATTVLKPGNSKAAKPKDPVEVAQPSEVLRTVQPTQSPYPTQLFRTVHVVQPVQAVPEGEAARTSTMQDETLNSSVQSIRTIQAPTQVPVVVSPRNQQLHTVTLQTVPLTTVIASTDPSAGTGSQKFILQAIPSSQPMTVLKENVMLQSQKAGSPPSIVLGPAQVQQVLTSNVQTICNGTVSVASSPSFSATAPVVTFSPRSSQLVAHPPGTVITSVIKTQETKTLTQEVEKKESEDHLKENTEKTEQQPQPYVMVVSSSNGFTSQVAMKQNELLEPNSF
# SPIB, sequence (Q01892 whole entry): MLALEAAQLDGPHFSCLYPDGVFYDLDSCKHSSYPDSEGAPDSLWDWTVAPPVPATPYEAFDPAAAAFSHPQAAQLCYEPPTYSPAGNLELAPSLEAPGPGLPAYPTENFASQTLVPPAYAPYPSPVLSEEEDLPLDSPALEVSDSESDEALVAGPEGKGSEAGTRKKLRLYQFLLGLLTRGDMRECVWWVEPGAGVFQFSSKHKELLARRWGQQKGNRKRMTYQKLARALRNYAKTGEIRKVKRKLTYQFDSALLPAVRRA
# CRX, sequence (O43186 whole entry): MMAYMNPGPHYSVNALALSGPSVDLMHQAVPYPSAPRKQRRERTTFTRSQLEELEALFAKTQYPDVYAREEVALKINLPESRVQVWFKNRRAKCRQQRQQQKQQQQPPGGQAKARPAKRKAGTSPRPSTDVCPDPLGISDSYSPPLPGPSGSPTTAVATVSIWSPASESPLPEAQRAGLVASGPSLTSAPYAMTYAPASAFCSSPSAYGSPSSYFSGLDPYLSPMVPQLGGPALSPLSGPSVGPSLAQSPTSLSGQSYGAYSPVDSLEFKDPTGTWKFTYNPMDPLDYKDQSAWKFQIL
# ETV5, sequence (P41161 whole entry): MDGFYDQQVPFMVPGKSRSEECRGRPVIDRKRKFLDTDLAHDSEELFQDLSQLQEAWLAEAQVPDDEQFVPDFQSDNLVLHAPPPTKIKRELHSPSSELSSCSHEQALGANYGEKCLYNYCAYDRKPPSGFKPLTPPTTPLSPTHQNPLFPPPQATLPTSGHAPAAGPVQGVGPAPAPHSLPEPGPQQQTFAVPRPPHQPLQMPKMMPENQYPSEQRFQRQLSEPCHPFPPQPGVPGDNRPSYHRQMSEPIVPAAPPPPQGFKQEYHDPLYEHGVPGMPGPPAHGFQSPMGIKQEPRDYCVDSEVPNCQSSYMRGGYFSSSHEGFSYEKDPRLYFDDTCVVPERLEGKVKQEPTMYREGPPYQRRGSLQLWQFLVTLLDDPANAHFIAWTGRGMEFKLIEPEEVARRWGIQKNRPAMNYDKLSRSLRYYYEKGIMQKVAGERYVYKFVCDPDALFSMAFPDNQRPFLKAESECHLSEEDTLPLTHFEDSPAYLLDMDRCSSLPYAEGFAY
# ELF4, sequence (Q99607 whole entry): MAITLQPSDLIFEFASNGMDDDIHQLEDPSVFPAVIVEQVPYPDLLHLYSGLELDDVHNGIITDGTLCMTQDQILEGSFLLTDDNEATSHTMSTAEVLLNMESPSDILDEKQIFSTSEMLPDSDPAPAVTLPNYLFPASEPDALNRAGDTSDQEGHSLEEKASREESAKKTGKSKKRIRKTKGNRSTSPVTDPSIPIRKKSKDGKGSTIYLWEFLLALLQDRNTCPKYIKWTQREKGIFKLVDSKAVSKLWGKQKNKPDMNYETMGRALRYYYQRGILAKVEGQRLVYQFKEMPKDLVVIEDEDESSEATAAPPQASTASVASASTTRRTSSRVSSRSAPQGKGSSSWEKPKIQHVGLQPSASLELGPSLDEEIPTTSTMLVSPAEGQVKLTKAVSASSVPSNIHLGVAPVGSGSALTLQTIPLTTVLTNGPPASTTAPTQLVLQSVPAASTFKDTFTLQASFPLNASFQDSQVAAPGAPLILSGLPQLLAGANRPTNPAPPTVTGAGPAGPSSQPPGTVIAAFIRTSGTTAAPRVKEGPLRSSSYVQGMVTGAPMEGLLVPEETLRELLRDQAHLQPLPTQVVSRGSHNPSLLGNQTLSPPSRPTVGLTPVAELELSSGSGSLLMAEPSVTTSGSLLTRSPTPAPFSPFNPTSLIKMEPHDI
# ETV1, sequence (P50549 whole entry): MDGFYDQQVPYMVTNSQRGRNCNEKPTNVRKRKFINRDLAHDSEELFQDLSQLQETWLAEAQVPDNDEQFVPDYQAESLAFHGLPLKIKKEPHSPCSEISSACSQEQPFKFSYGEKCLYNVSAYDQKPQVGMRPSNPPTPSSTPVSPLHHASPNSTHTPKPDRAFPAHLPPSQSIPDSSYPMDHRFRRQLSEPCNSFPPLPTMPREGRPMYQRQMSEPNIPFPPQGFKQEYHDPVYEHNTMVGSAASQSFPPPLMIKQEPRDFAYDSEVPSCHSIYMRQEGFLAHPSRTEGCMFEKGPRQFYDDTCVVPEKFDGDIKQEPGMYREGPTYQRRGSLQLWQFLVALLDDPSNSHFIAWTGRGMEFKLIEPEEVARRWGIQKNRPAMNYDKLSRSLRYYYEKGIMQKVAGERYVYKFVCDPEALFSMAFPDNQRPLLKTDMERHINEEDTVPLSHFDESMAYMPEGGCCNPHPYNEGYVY
sequence,measurement,setting,value
CCTTAG,binding signal,FLI1,"1.3 fold enrichment (6-mer frequency, TF over GST control)"
same,binding signal,ELK1,"1.3 fold enrichment (6-mer frequency, TF over GST control)"
same,binding signal,GABPA,"1.18 fold enrichment (6-mer frequency, TF over GST control)"
same,binding signal,ERG,"1.24 fold enrichment (6-mer frequency, TF over GST control)"
same,binding signal,ELF1,"1.27 fold enrichment (6-mer frequency, TF over GST control)"
same,binding signal,EHF,"1.3 fold enrichment (6-mer frequency, TF over GST control)"
same,binding signal,SPI1,"1.21 fold enrichment (6-mer frequency, TF over GST control)"
same,binding signal,SPIB,"1.34 fold enrichment (6-mer frequency, TF over GST control)"
same,binding signal,ELK3,"1.23 fold enrichment (6-mer frequency, TF over GST control)"
same,binding signal,FEV,"1.28 fold enrichment (6-mer frequency, TF over GST control)"
same,binding signal,ETV5,"1.18 fold enrichment (6-mer frequency, TF over GST control)"
same,binding signal,HSF1,"1.2 fold enrichment (6-mer frequency, TF over GST control)"
same,binding signal,SPIC,"1.36 fold enrichment (6-mer frequency, TF over GST control)"
same,binding signal,ELF4,"1.34 fold enrichment (6-mer frequency, TF over GST control)"
same,binding signal,ELK4,"1.34 fold enrichment (6-mer frequency, TF over GST control)"
same,binding signal,ETV2,"1.32 fold enrichment (6-mer frequency, TF over GST control)"
same,binding signal,ELF3,"1.05 fold enrichment (6-mer frequency, TF over GST control)"
same,binding signal,CRX,"1.28 fold enrichment (6-mer frequency, TF over GST control)"
same,binding signal,ETV1,"1.22 fold enrichment (6-mer frequency, TF over GST control)"
